# Laboratory results as given in ChEMBL document CHEMBL3988442, “University of Dundee, Small-Polar-MMV Screening Library” (2021).
# Test system: Trypanosoma cruzi
# Experiment: Trypanosoma cruzi phosphomannomutase and mannose-1-phosphate guanylyltransferase assay
# Format: functional
# Parameters: scale not given: direction of the effect not stated beside the values
# Conditions: 10 µM
row,SMILES,Percent Effect [%]
1,CNC(=O)c1cccnc1Oc1ccccc1,5.07
2,O=C(CSc1ccc(F)c(F)c1)NS(=O)(=O)c1ccc2c(c1)OCCO2,0.282
3,CCSCCC(=O)NS(=O)(=O)c1ccc2c(c1)OCCO2,-1.97
4,CC1CCCCN1Cc1ccc(-c2ccccc2C(=O)O)cc1 (stereo not given),-4.73
5,Cc1noc(C)c1C(=O)N1CC[C@H]2C[C@@H](c3nccs3)O[C@@H]2C1,5.55
6,Cn1ccc(CN2CCC(NC(=O)Cc3ccccc3)CC2)cc1=O,6.85
7,O=S(=O)(c1ccccc1)N1CCCCC1c1cc[nH]n1 (stereo not given),-6.71
8,COCCN(C)C[C@@H]1CCC[C@@H]2CN(c3cc(OC)ncn3)C[C@@H]21,-1.27
9,CC(C)NC(=O)N1CCN(Cc2ccccn2)CC2(CC(=O)N(C)C2)C1 (stereo not given),-0.563
10,CCn1nc(C)c(CCNC(=O)C2CCCN(C(=O)N(C)C)C2)c1C (stereo not given),-2.04
11,Cc1cccc(C(=O)N2CCCN(Cc3cnn(C)c3)CC2)n1,1.6
12,COCCC(=O)N1CCn2c(COCC3CC3)cnc2C1C (stereo not given),-3.6
13,c1ccc(CNC2CCc3ncnn3C2)nc1 (stereo not given),-4.98
14,COCCOc1cccc(C(=O)N2CCCC(n3ccnc3C)C2)c1 (stereo not given),4.85
15,CC(C)N(Cc1nc2c(cnn2C)c(=O)[nH]1)c1ccccc1,5.54
16,Cc1nc(CN2CCCC(CCc3ccc(F)cc3F)C2)c[nH]1 (stereo not given),4.75
17,COCC(C)N(C)C(=O)c1nc(S(C)(=O)=O)n2ccccc12 (stereo not given),-2.35
18,Cc1ccccc1N1CC2(CCN(S(=O)(=O)c3cccs3)C2)CC1=O (stereo not given),0
19,Cc1ccc(CN2CCCn3c(nc(Cn4cncn4)cc3=O)C2)s1,2.43
20,Cc1ccc2oc(C(=O)N3CCc4nnc(N(C)C)cc4C3)cc2n1,3.21

# Biological target: T1, Arginase-2, mitochondrial (Homo sapiens) (UniProt P78540)
# T1 sequence (whole entry): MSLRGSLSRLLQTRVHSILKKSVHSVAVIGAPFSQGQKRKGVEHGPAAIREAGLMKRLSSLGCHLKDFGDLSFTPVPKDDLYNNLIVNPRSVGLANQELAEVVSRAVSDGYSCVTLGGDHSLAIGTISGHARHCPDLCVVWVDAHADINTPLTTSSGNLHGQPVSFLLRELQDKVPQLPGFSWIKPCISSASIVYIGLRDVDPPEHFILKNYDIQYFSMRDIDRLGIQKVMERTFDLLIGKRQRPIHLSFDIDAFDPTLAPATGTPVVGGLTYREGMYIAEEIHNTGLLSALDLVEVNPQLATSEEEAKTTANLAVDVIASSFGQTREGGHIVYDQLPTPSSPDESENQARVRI
# Experiment: in vitro enzyme assay to detect the production of urea directly proportional to the activity of Arginase II; note: in the data most compounds retested in dose-response had high values
# Format: functional
# Parameters: scale not given: direction of the effect not stated beside the values
# Conditions: 33.3 µM
row,SMILES,Percent Effect [%]
1,c1cnn(CC2CCCCN2Cc2cn3ccsc3n2)c1 (stereo not given),0
2,CN(Cc1nnc(-c2ccco2)o1)C1CCCN(c2cccnn2)C1 (stereo not given),-0.82
3,O=C(NCCn1nc2ccccn2c1=O)c1cccc2[nH]ncc12,-3.69
4,Cc1nc(CN2CCCC(CCc3c(F)cccc3F)C2)c[nH]1 (stereo not given),-6.64
5,CC(C)CN1C[C@@H]2CN(C(=O)[C@H]3CCCO3)C[C@@H]2C1=O,3.65
6,CC(NC(=O)NCCCn1cncn1)c1ccccc1Cl (stereo not given),3.99
7,Cc1[nH]ccc1C(=O)N1CCCC(c2nccn2Cc2cscn2)C1 (stereo not given),57
8,CCn1cc2c(n1)C(COC)CN(Cc1ccccn1)C2 (stereo not given),-2.43
9,O=C1CCCc2nccc(-c3ccccc3)c21,0.443
10,c1ccc(OCc2nnc3n2CCN(CC2CCOCC2)C3)nc1,-2.43
11,CN(C)CC1CN(Cc2ccsc2)Cc2nccn2C1 (stereo not given),3.24
12,CCOc1c(Cl)cccc1NCc1cc(C)on1,2.05
13,O=C(NCc1cc[nH]n1)NCC(c1ccc(F)cc1)N1CCOCC1 (stereo not given),2.87
14,CCc1nccn1C1CCCN(C(=O)c2csc(NC(C)=O)n2)C1 (stereo not given),0.205
15,Cc1ccc(C(=O)N2CCC3(CC2)CCN(CCN(C)C)C3=O)cn1,-0.457
16,Cc1ccc(C(=O)N2CCN(Cc3ccsc3)CC2)n1C,0.887
17,CS(=O)(=O)NCc1cc2n(n1)CCCN(Cc1cccc(C#N)c1)C2,10.8
18,O=C(NCC1CC1)C1CCC2(CCN(C(=O)c3ccccn3)CC2)O1 (stereo not given),2.74
19,O=C(NCc1cc[nH]n1)N(CCCO)C1CCc2ccccc21 (stereo not given),-1.77
20,CCC(NC(=O)CC(F)(F)F)c1ccccc1OCC(=O)N1CCCC1 (stereo not given),0

row,SMILES,Percent Effect [%]
1,CNC(=O)c1cccnc1Oc1ccccc1,0
2,O=C(CSc1ccc(F)c(F)c1)NS(=O)(=O)c1ccc2c(c1)OCCO2,1.23
3,CCSCCC(=O)NS(=O)(=O)c1ccc2c(c1)OCCO2,1.23
4,CC1CCCCN1Cc1ccc(-c2ccccc2C(=O)O)cc1 (stereo not given),0.443
5,Cc1noc(C)c1C(=O)N1CC[C@H]2C[C@@H](c3nccs3)O[C@@H]2C1,-10.5
6,Cn1ccc(CN2CCC(NC(=O)Cc3ccccc3)CC2)cc1=O,2.87
7,O=S(=O)(c1ccccc1)N1CCCCC1c1cc[nH]n1 (stereo not given),-1.77
8,COCCN(C)C[C@@H]1CCC[C@@H]2CN(c3cc(OC)ncn3)C[C@@H]21,-5.26
9,CC(C)NC(=O)N1CCN(Cc2ccccn2)CC2(CC(=O)N(C)C2)C1 (stereo not given),-2.28
10,CCn1nc(C)c(CCNC(=O)C2CCCN(C(=O)N(C)C)C2)c1C (stereo not given),1.05
11,Cc1cccc(C(=O)N2CCCN(Cc3cnn(C)c3)CC2)n1,6.15
12,COCCC(=O)N1CCn2c(COCC3CC3)cnc2C1C (stereo not given),-3.24
13,c1ccc(CNC2CCc3ncnn3C2)nc1 (stereo not given),1.23
14,COCCOc1cccc(C(=O)N2CCCC(n3ccnc3C)C2)c1 (stereo not given),-2.25
15,CC(C)N(Cc1nc2c(cnn2C)c(=O)[nH]1)c1ccccc1,4.1
16,Cc1nc(CN2CCCC(CCc3ccc(F)cc3F)C2)c[nH]1 (stereo not given),1.05
17,COCC(C)N(C)C(=O)c1nc(S(C)(=O)=O)n2ccccc12 (stereo not given),-2.05
18,Cc1ccccc1N1CC2(CCN(S(=O)(=O)c3cccs3)C2)CC1=O (stereo not given),-15.5
19,Cc1ccc(CN2CCCn3c(nc(Cn4cncn4)cc3=O)C2)s1,-1.22
20,Cc1ccc2oc(C(=O)N3CCc4nnc(N(C)C)cc4C3)cc2n1,0.887
